Assay results published in PubChem BioAssay (NCI).
About 83,000 compounds went through this panel and 20% of them were active in at least one assay; those are over-represented in the sample as a whole.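 Assay: single dose, 48 h. Readout: percent growth (0 = no net growth; negative = cell death). Active: <10.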 Active and inactive are the calls of the source.

These compounds were tested on MDA-MB-468 breast (assay: NCI-60 one-dose screen, 48 h (100 = growth as untreated, 0 = no growth, -100 = all killed)). Details: 10 µM unless noted.

Row | SMILES | growth
1 | COc1ccc(-c2noc(C(=O)O)c2-c2cc(OC)c(OC)c(OC)c2)cc1 | 24.7% (inactive)
2 | C[C@H]1Oc2cc(cnc2N)-c2c(nn(C)c2C#N)CN(C)C(=O)c2ccc(F)cc21 | 98.5% (inactive)
3 | O=[N+]([O-])/C(=C/C=C/c1ccccc1)c1ccccc1 | 2.79% (active)
4 | CCOC(=O)c1ccc2c(c1)nc(-c1ccc(OCc3ccccc3)c(OC)c1)n2-c1cc(C(C)(C)C)[nH]n1 | 77% (inactive)
5 | Nc1cc(-c2c[nH]c3ccc(F)cc23)nc2cc(-c3c[nH]c4ccc(F)cc34)nn12 | 115% (inactive)
6 | C=C1C(=O)O[C@H]2[C@H]1CC/C(Cn1cc(-c3ccsc3)nn1)=C\CC[C@@]1(C)O[C@@H]21 | -56.8% (active)
7 | O=C(NCCCl)Nc1ncccc1OCc1ccccc1 | 104% (inactive)
8 | CC(C)(C)c1cc(C(C)(C)C)cc(S(=O)(=O)Nc2cc3ccccc3cc2C(=O)NCCN)c1 | -69.6% (active)
9 | CC1OC(OC2C(OC3CCC4(C)C(CCC5(C)C4CC=C4C6CC(C)(C)CCC6(CO)C(O)CC45C)C3(C)C)OC(C(=O)O)C(OC3OC(COC4OC(CO)C(O)C(O)C4O)C(O)C(O)C3O)C2O)C(O)C(O)C1O (stereo not given) | -80.5% (active)
10 | CCCCCC(=O)N1c2ccccc2NC2=C(C(=O)CC(c3ccc(OC)c(OC)c3)C2)C1c1ccc(C(F)(F)F)cc1 (stereo not given) | 14.2% (inactive)
11 | COc1cc2c(cc1OC)-c1ccc3cc4c(cc3c1N(CCN1CCCC1)C2)OCO4 | -5.22% (active)
12 | Cc1ccc(C(CN(C)C)C(=O)c2ccccc2)cc1 (stereo not given) | 4.73% (active)
13 | Cc1ccccc1OC(=O)c1cccc(Cl)c1 | 107% (inactive)
14 | Cc1sc2nc(NCCN)[nH]c(=O)c2c1C | 80% (inactive)
15 | COc1ccc2[nH]cc(-c3cc(N)n4nc(-c5c[nH]c6ccc(OC)cc56)cc4n3)c2c1 | -47.9% (active)
16 | COc1cc(-c2nc3ccccc3s2)ccc1NC(=O)COc1ccc(Cl)cc1 | 21.3% (inactive)
17 | CN(C=O)c1ccccc1 | 87.3% (inactive)
18 | NCC(O)C(O)C(O)C(O)CO (stereo not given) | 98.7% (inactive)
19 | CCOC(=O)c1cnn2c3ccccc3n(S(=O)(=O)c3ccc(OC)cc3)c12 | -12.1% (active)
20 | O=C(c1ccccc1)C1C(=O)N2C(=S)N(c3ccccc3)C(=O)C2C1c1ccc(Cl)cc1 (stereo not given) | 0.678% (active)

Row | SMILES | growth
21 | COc1ccc(N(C)c2nc(Cl)nc3ccn(C)c23)cc1 | 49.9% (inactive)
22 | C=C1[C@@H](O)C[C@H]2C(C)(C)C[C@H](Cl)C[C@]2(C)[C@H]1C[C@H](O)[C@H]1CC(=O)NC1=O | -47.5% (active)
23 | O=C(Nc1nc(-c2ccccc2Cl)cs1)c1cc(-c2ccc(Cl)cc2)nc2ccc(Cl)cc12 | 89.4% (inactive)
24 | CS(=O)(=O)c1ccc(Cl)c([N+](=O)[O-])c1 | 103% (inactive)
25 | CCC1CCc2nc3sc(C(=O)Nc4cccc(C)c4)c(N)c3cc2C1 (stereo not given) | 44.5% (inactive)
26 | Cc1cc(Nc2nc(-c3ccc(F)cc3)nc3ccccc23)n[nH]1 | 58.2% (inactive)
27 | COc1ccc(OC)c(/C=C/c2nc(SC)n(-c3ccc(Cl)cc3)n2)c1 | 25.2% (inactive)
28 | Cc1cc2c(cc1[N+](=O)[O-])NC(CNC(C)C)CC2 (stereo not given) | 83.3% (inactive)
29 | [O-]/[N+](=C\c1ccccc1)CC1(O)CCCCC1 | 108% (inactive)
30 | Cc1ccc2nc(-c3ccc(C(=O)N/N=C/c4ccc([N+](=O)[O-])cc4)cc3)[nH]c2c1 | 113% (inactive)
31 | CC1(C)CCC(S(=O)(=O)c2ccc3c(c2)/C(=N\O)c2cc(S(=O)(=O)N4CCN(c5ccc(F)cc5O)CC4)ccc2-3)CC1 | -82.5% (active)
32 | C=CCN1C(=O)/C(=c2\sc3n(c2=O)NC2C(N=3)N(CC)C(=O)N2CC)c2ccccc21 (stereo not given) | 44.6% (inactive)
33 | N#C/C(=C\c1ccc(-c2ccc(Cl)cc2Cl)o1)c1ccc(F)cc1 | 96.3% (inactive)
34 | C=C1C(=O)O[C@@H]2C[C@@H](C)[C@H](OC)CC(=O)[C@](C)(OC(C)=O)C[C@H](OC(=O)/C(C)=C\C)[C@@H]12 | 54.5% (inactive)
35 | CS(=O)(=O)c1ccc(-c2nc3ccccc3n2CC(=O)N/N=C/c2ccccc2)cc1 | 112% (inactive)
36 | O=S(=O)(NCCCNc1cc(-c2cn(-c3ccccc3)nc2-c2cccc(O)c2)ccn1)c1ccc(C(F)(F)F)cc1 | 3.04% (active)
37 | C#Cc1ccc(-n2c(/C=C/c3cc(OC)cc(OC)c3)nc3ncccc3c2=O)cc1 | 37.4% (inactive)
38 | COc1ccc(C(=O)c2cc(OC)c(OC)c(OC)c2)cc1OC(=O)C(Cl)(Cl)Cl | 35.8% (inactive)
39 | O=C(Nc1ccc(-n2ccc3c(NC(=O)c4ccccc4)ncnc32)cc1)c1cccc(C(F)(F)F)c1 | 58.6% (inactive)
40 | O=C1c2ccc3c4c(ccc(c24)C(=O)N1CCCNCc1ccccc1F)C(=O)N(CCCNCc1ccccc1F)C3=O | -95.1% (active)
